Results as given in PubChem BioAssay (NCI).
The panel holds about 79,000 compounds, 15% with a hit somewhere; the sample as a whole holds those more often. Activity calls are given as the source filed them. Rule as the data show it: active = growth inhibition above about 70%; inactive = the rest.

What was measured:
[1] = NCI Yeast Anticancer Drug Screen. Data for the rad52 strain (AID 147);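 also: 0% = growth of vehicle-treated control cultures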; details: S. cerevisiae rad52 mutant growth inhibition, stronger effect = higher value
Summary of the method: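 Genetically altered yeast (DNA damage repair defect) treated with compound; inhibition calculated relative to vehicle.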

[2] = NCI Yeast Anticancer Drug Screen. Data for the wt1 strain (AID 149);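 also: 0% = growth of vehicle-treated wt1 cultures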; details: S. cerevisiae wt1 strain (SPY 50644) growth inhibition, stronger effect = higher value
Summary of the method: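 Vehicle-normalised growth inhibition; strain wt1; compound exposure.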

[3] = NCI Yeast Anticancer Drug Screen. Data for the rad50EPP+ strain (AID 151);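 also: 0% = growth of vehicle-treated control cultures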; details: S. cerevisiae rad50 mutant strain, stronger effect = higher value
Summary of the method: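 Strain rad50EPP+; compound exposure; % growth inhibition vs vehicle.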

[4] = NCI Yeast Anticancer Drug Screen. Data for the rad50 strain (AID 155);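 also: 0% = growth of vehicle-only cultures of the same strain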; details: S. cerevisiae rad50 strain growth inhibition, stronger effect = higher value
Summary of the method: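 A DNA repair-deficient yeast mutant serves as the test organism; compound-induced growth inhibition is calculated against vehicle-treated cells.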

[5] = NCI Yeast Anticancer Drug Screen. Data for the mec2-1 strain (AID 157); details: S. cerevisiae mec2-1 strain, stronger effect = higher value
Summary of the method: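 Cells of the genetically defined mec2-1 yeast strain are incubated with test compound. Inhibition of growth is calculated against vehicle-treated controls.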

[6] = NCI Yeast Anticancer Drug Screen. Data for the rad14 strain (AID 159);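 also: 0% = growth of vehicle-treated control cultures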; details: S. cerevisiae rad14 strain growth inhibition, stronger effect = higher value
Summary of the method: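 Vehicle-treated cultures served as the baseline for growth inhibition of a DNA repair-mutant yeast strain exposed to each compound.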

[7] = NCI Yeast Anticancer Drug Screen. Data for the sgs1 mgt1 strain (AID 161);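 also: 0% = growth of cultures given vehicle only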; details: S. cerevisiae sgs1 mgt1 strain, stronger effect = higher value
Summary of the method: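 Read-out: growth inhibition vs vehicle controls. Cells: mutant yeast strain deficient in DNA damage repair.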

[8] = NCI Yeast Anticancer Drug Screen. Data for the CLN2oe strain (AID 163);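 also: 0% = growth of vehicle-only control cultures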; details: S. cerevisiae CLN2oe strain, stronger effect = higher value
Summary of the method: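 Strain altered in cell-cycle control, incubated with compound; growth compared to solvent-treated controls.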

[9] = NCI Yeast Anticancer Drug Screen. Data for the cln2 rad14 strain (AID 165);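 also: 0% = growth equal to vehicle treated cultures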; details: S. cerevisiae cln2 rad14 strain, stronger effect = higher value
Summary of the method: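 The screen exposed genetically defined yeast (cln2 rad14) to test compounds and scored growth inhibition relative to vehicle-treated controls.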

[10] = NCI Yeast Anticancer Drug Screen. Data for the bub3 strain (AID 167); details: S. cerevisiae bub3 mutant strain, stronger effect = higher value
Summary of the method: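 Inhibition values come from growth of compound-treated mutant yeast normalised to vehicle-treated controls.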

[11] = NCI Yeast Anticancer Drug Screen. Data for the wt2 strain (AID 169);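 also: 0% = growth of vehicle-treated yeast cultures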; details: S. cerevisiae wt2 strain growth inhibition, stronger effect = higher value
Summary of the method: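 Steps: yeast strain treated with compound; growth recorded; inhibition calculated relative to cultures given vehicle alone.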

[12] = NCI Yeast Anticancer Drug Screen. Data for the mlh1 strain (AID 171);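 also: 0% = growth of vehicle-treated control cultures of the same strain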; details: S. cerevisiae mlh1 strain growth inhibition, stronger effect = higher value
Summary of the method: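 Yeast screen: mutant strain plus compound, growth scored against vehicle control wells.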

[13] = NCI Yeast Anticancer Drug Screen. Data for the sgs1 strain (AID 173);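 also: 0% = growth of vehicle-only control cultures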; details: S. cerevisiae sgs1 mutant, stronger effect = higher value
Summary of the method: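 Inhibition of yeast growth served as the measure. The mutant strain was treated with each compound, and growth was normalised to cultures receiving vehicle alone.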

[14] = NCI Yeast Anticancer Drug Screen. Data for the mlh1 rad18 strain (AID 175); details: S. cerevisiae mlh1 rad18 strain growth inhibition, stronger effect = higher value
Summary of the method: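 Compound-treated yeast growth, normalised to vehicle controls. Strain bears defined DNA repair mutations.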

[15] = NCI Yeast Anticancer Drug Screen. Data for the mgt1 strain (AID 153); details: S. cerevisiae mgt1 mutant growth inhibition, stronger effect = higher value
Summary of the method: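 Read-out: yeast growth inhibition vs vehicle control. Strain mgt1, drawn from a panel altered in DNA damage repair or cell cycle control.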

[16] = NCI Yeast Anticancer Drug Screen. Data for the rad18 strain (AID 177); details: S. cerevisiae rad18 mutant growth inhibition, stronger effect = higher value
Summary of the method: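 Inhibition values reflect reduced yeast growth compared with vehicle-treated controls, using a strain engineered with a DNA damage repair defect.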

[17] = at 5.0 µM (retest, dose inferred, filed as 0.5)
[18] = at 50.0 µM (retest, dose inferred, filed as 5.0)

Measured: growth inhibition

Cc1cccc(/C=N\NC(=S)N2CCCCC2)n1
active: [1]; at 11.0 µM 97% | [1]; at 33.0 µM 98% | [1]; at 100.0 µM 97% | [2]; at 3.7 µM 92% | [2]; at 11.0 µM 99% | [2]; at 33.0 µM 99% | [2]; at 100.0 µM 99% | [3]; at 11.0 µM 86% | [3]; at 33.0 µM 97% | [3]; at 100.0 µM 97% | [4]; [17] 98% | [4]; at 11.0 µM 97% | [4]; at 33.0 µM 97% | [4]; [18] 100% | [4]; at 50.0 µM 88.8% | [4]; at 100.0 µM 98% | [5]; at 3.7 µM 93% | [5]; [17] 97% | [5]; at 11.0 µM 98% | [5]; at 33.0 µM 99% | [5]; [18] 100% | [5]; at 50.0 µM 93.2% | [5]; at 100.0 µM 98% | [6]; at 3.7 µM 90% | [6]; at 11.0 µM 98% | [6]; at 33.0 µM 98% | [6]; at 100.0 µM 98% | [7]; [17] 97% | [7]; [18] 99% | [7]; at 50.0 µM 91.5% | [8]; at 3.7 µM 85% | [8]; at 11.0 µM 98% | [8]; at 33.0 µM 98% | [8]; at 100.0 µM 91% | [9]; [17] 98% | [9]; [18] 100% | [9]; at 50.0 µM 92.8% | [10]; at 3.7 µM 93% | [10]; [17] 97% | [10]; at 11.0 µM 98% | [10]; at 33.0 µM 99% | [10]; [18] 99% | [10]; at 50.0 µM 91.8% | [10]; at 100.0 µM 99% | [11]; at 3.7 µM 92% | [11]; at 11.0 µM 99% | [11]; at 33.0 µM 99% | [11]; at 100.0 µM 95% | [12]; at 11.0 µM 98% | [12]; at 33.0 µM 98% | [12]; at 100.0 µM 99% | [13]; at 3.7 µM 93% | [13]; at 11.0 µM 98% | [13]; at 33.0 µM 99% | [13]; at 100.0 µM 98% | [14]; [17] 98% | [14]; [18] 99% | [14]; at 50.0 µM 88.7%
inactive: [1]; at 1.2 µM -17% | [1]; at 3.7 µM 67% | [2]; at 1.2 µM -5% | [3]; at 1.2 µM -10% | [3]; at 3.7 µM -17% | [4]; at 1.2 µM 19% | [4]; at 3.7 µM 57% | [5]; at 1.2 µM -41% | [6]; at 1.2 µM -19% | [8]; at 1.2 µM 8% | [10]; at 1.2 µM -2% | [11]; at 1.2 µM 7% | [12]; at 1.2 µM -33% | [12]; at 3.7 µM 63% | [13]; at 1.2 µM 2%

CC(=O)[O-].O=C([CH-]C(=O)c1ccccc1)c1ccccc1.O=C([CH-]C(=O)c1ccccc1)c1ccccc1.[Sm+3]
inactive: [1]; at 1.2 µM 4% | [1]; at 3.7 µM -2% | [2]; at 1.2 µM 4% | [2]; at 3.7 µM 4% | [2]; at 11.0 µM 25% | [3]; at 1.2 µM 35% | [3]; at 11.0 µM 52% | [15]; at 1.2 µM 0% | [15]; at 3.7 µM 6% | [15]; at 11.0 µM 50% | [6]; at 1.2 µM 6% | [6]; at 3.7 µM 7% | [8]; at 1.2 µM -3% | [8]; at 3.7 µM 6% | [8]; at 11.0 µM 45% | [11]; at 1.2 µM 1% | [11]; at 3.7 µM 8% | [11]; at 11.0 µM 65% | [12]; at 1.2 µM 3% | [12]; at 3.7 µM 8% | [13]; at 1.2 µM 2% | [13]; at 3.7 µM 7% | [13]; at 11.0 µM 59% | [16]; at 1.2 µM 5% | [16]; at 3.7 µM 12% | [16]; at 11.0 µM 43%
active: [1]; at 11.0 µM 80% | [1]; at 33.0 µM 97% | [1]; at 100.0 µM 98% | [2]; at 33.0 µM 98% | [2]; at 100.0 µM 97% | [3]; at 3.7 µM 70% | [3]; at 33.0 µM 70% | [3]; at 100.0 µM 79% | [15]; at 33.0 µM 98% | [15]; at 100.0 µM 98% | [6]; at 11.0 µM 97% | [6]; at 33.0 µM 99% | [6]; at 100.0 µM 98% | [8]; at 33.0 µM 97% | [8]; at 100.0 µM 97% | [11]; at 33.0 µM 98% | [11]; at 100.0 µM 98% | [12]; at 11.0 µM 70% | [12]; at 33.0 µM 98% | [12]; at 100.0 µM 99% | [13]; at 33.0 µM 97% | [13]; at 100.0 µM 97% | [16]; at 33.0 µM 98% | [16]; at 100.0 µM 97%
